The experiment concerns TDF. In words: cell number relative to DMSO (% of DMSO); higher = more cells (less growth inhibition / toxicity). The note with it: concentration: 10 µM; 24 h. A digest of the protocol: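 Using 384-well plates with 800 cells per well in RPMI plus 10% FBS, HCC1569 and TDF cells were exposed to compounds at 10 µM, in triplicate, for 24 h at 37 °C. Imaging of six fields per well at ×10 followed H1.0 and DAPI staining. The reported quantity, H1.0 nuclear intensity or cell number, is a median of replicates given as percent of the plate control, and HCC1569 values were smoothed for positional effects.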
`CCOC(=O)C(CCc1ccccc1)NC(C)C(=O)N1C(C(=O)O)CC2CCCC21` (centres undefined) [Ramipril]: the cell number turned out to be 105.
The compound `C[N+](C)(C)CCOC(N)=O.[Cl-]` [Carbachol] came in with a cell number of 120.
`CCCCCC(CC(=O)NO)C(=O)NC(C(=O)N1CCCC1CO)C(C)C` (centres undefined) [Actinonin] displayed a cell number of 89.
In the case of `CS(=O)(=O)CCNCc1nc(-c2ccc3ncnc(Nc4ccc(OCc5cccc(F)c5)c(Cl)c4)c3c2)cs1.Cl.Cl` it was 99.7; in that of `CCn1cc(C(=O)O)c(=O)c2ccc(Cc3ccccc3)nc21` [Amfonelic acid], 94.6; in that of `CC(O)(P(=O)([O-])O)P(=O)([O-])O` [Etidronate], 106.
Then `NC(=O)NO` [Hydroxyurea], with 108.
Compound `CNc1nccc(-c2cccnc2Oc2cc(C(=O)Nc3cccc(C(F)(F)F)c3)ccc2C)n1` registered a cell number of 103.
Then `COC(=O)Nc1nc2ccc(C(=O)c3ccccc3)cc2[nH]1` [Mebendazol], with 11.6; and `CCOC(=O)c1cnc2c(cnn2CC)c1NN=C(C)C.Cl` [Etazolate hydrochloride], with 101.
Then `Cc1ccc(S(=O)(=O)NC(Cc2ccccc2)C(=O)CCl)cc1` [N-p-Tosyl-L-phenylalanine chloromethyl ketone], with 84.6; and `Cl.NO` [Hydroxylamine hydrochloride], with 95.5; and `CC(=O)NC(CS)C(=O)O` (centres undefined) [N-Acetyl-Cysteine], with 95.1.
For the compound `COc1cc(-c2oc3cc(O)ccc3c(=O)c2O)ccc1O` [Geraldol], the cell number stood at 73.9.

For the origin of these results see the supplement of paper PMC7156485.
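Note: TDF denotes transformed human dermal fibroblasts of mesenchymal origin.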
